The text below walks through data of PubChem BioAssay (Tox21).

Each structure is given as a SMILES string. Results filed as inconclusive are left out. Unmarked numbers belong to inactive results. Active and inactive are the calls of the source. Unless noted, the call rests on the fitted dose curve; in most records, active means well fitted curve in the direction sought with a large enough effect in the repeat runs; inconclusive means weak or mixed curves; inactive means no such curve, though single readings can be large; an effect the other way counts as inactive or inconclusive.

Experiment [1] can be described thus: qHTS assay to identify small molecule agonists of the estrogen related receptor signaling pathway with the pleiotropic PPARgamma coactivator (PGC) (AID 1224823). Put shortly: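 In this quantitative high-throughput screen, an 18 h, 37 C treatment of PGC/ERR cells with compounds in DMSO preceded a One-Glo luminescence read taken after 30 min at room temperature.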
(In general: In qHTS, concentration-response curves come from the screen itself.)

Experiment [2] is described as follows: qHTS assay to identify small molecule antagonists of the estrogen related receptor (ERR) signaling pathway from Tox21 library - cell viability counter screen (AID 1224834). Further: nearly all actives have a fitted effect of over 30% in size. Further: potency means the concentration at half of the fitted maximal effect. Put shortly:
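Seeded ERR cells were rested 6 h at 37 C/5% CO2 before compounds, positive and negative controls or DMSO were added. Incubation continued for 17.5 h, and viability was then quantified by CellTiter-Fluor fluorescence.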

Experiment [3] concerns the target Luciferin 4-monooxygenase (Photinus pyralis) (UniProt P08659). Briefly: qHTS assay to identify small molecule inhibitors of firefly luciferase (AID 1224835). Further: nearly all actives have a fitted effect of over 25% in size. Further: potency means the concentration at half of the fitted maximal effect. On activity change, negative = inhibition: series mostly up to about 120 µM. Put shortly: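 Biochemical qHTS: compounds run as interplate titrations against purified firefly enzyme, with D-luciferin and ATP each at its KM concentration. Light output recorded by CCD imaging.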
A short description of experiment [4]: qHTS assay to identify small molecule antagonists of the constitutive androstane receptor (CAR) signaling pathway - cell viability counter screen (AID 1224837). Further: nearly all actives have a fitted effect of over 45% in size. Further: potency means the concentration at half of the fitted maximal effect. On activity change, negative = cytotoxicity: series mostly up to about 92 µM. Put shortly:
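To flag cytotoxic false antagonists, HepG2 hCAR/CYP2B6-2.2kb cells were treated 23 hr with 15-concentration compound series and 50 nM CITCO at 37 C/5% CO2; CellTiter-Fluor fluorescence was the measured end point.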

The target of experiment [5] is Nuclear receptor subfamily 1 group I member 3 (Homo sapiens) (UniProt Q14994). As to the kind of experiment: qHTS assay to identify small molecule antagonists of the constitutive androstane receptor (CAR) signaling pathway (AID 1224838).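 Further: HepG2 cells stably expressing hCAR with CYP2B6 luciferase reporter stimulated by CITCO; nearly all actives have a fitted effect of over 40% in size.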 Further: potency means the concentration at half of the fitted maximal effect. Put shortly:
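Human hepatoma HepG2 cells expressing hCAR and a CYP2B6 promoter (2.2 kb) luciferase construct; compound titration (15 points) with 50 nM CITCO final, 24 h at 37 C/5% CO2; luminescence via ONE-Glo after 30 min at room temperature.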

Experiment [6] can be described thus: qHTS assay to identify small molecule agonists of the estrogen related receptor signaling pathway with the pleiotropic PPARgamma coactivator (PGC) from Tox21 10K library (AID 1224842). Further: nearly all actives have a fitted effect of over 15% in size. Further: potency means the concentration at half of the fitted maximal effect. Put shortly:
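PGC/ERR reporter cell line, 2,000 cells per well, incubated 6 h at 37 C before 23 nL compound in DMSO was added. After 18 h at 37 C, One-Glo luminescence read following 30 min at room temperature.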

The nature of experiment [7]: qHTS assay to identify small molecule agonists of the constitutive androstane receptor (CAR) signaling pathway - cell viability counter screen (AID 1224836). Further: nearly all actives have a fitted effect of over 45% in size. Further: potency means the concentration at half of the fitted maximal effect. On viability change, negative = cytotoxic: series mostly up to about 92 µM. Put shortly:
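Cells were seeded and incubated 4 hrs. Compounds were added across 15 concentrations together with PK11195 at 0.75 uM final. Plates were incubated 23 hrs at 37 C. CellTiter-Fluor was added and fluorescence measured.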

Experiment [8] concerns the target Nuclear receptor subfamily 1 group I member 3 (Homo sapiens) (UniProt Q14994). Briefly: qHTS assay to identify small molecule agonists of the constitutive androstane receptor (CAR) signaling pathway (AID 1224839). Further: nearly all actives have a fitted effect of over 15% in size. Further: potency means the concentration at half of the fitted maximal effect.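 On activation: HepG2 cells stably carrying human CAR and a CYP2B6 luciferase reporter; series mostly up to about 92 µM.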 Put shortly: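 Cells were plated and incubated 4 hrs, then dosed with compounds at 15 concentrations. PK11195 was added to 0.75 uM final. After 24 hrs at 37 C, luciferase luminescence was measured.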

The nature of experiment [9]: qHTS assay to identify small molecule antagonists of the estrogen related receptor signaling pathway with the pleiotropic PPARgamma coactivator (PGC) from Tox21 10K library - cell viability counter screen (AID 1224840; active means well fitted cell-killing curve with a large enough effect in the repeat runs, not every such curve was filed as active; further: nearly all actives have a fitted effect of over 40% in size). Put shortly:
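Seeded PGC/ERR cells (2,000/well, 6 h, 37 C/5% CO2) get compound by pin tool; 17.5 h incubation at 37 C; CellTiter-Fluor added, 30 min, fluorescence measured.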

Experiment [10] can be described thus: qHTS assay to identify small molecule antagonists of the estrogen related receptor signaling pathway with the pleiotropic PPARgamma coactivator (PGC) from Tox21 10K library (AID 1224841; call rule not given here; further: actives are mostly falling curves and most rising ones were filed inactive; nearly all actives have a fitted effect of over 50% in size; further: potency means the concentration at half of the fitted maximal effect; on activity, negative = inhibition: series mostly up to about 92 µM). Put shortly: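 Test chemicals dissolved in DMSO were applied to pre-incubated (6 h) PGC/ERR cells at 2,000 cells/well for an 18 h, 37 C treatment; reporter luminescence was then read using One-Glo.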
On the % scale 0 is the no-effect control and ±100 the full control effect.

Sequence of Nuclear receptor subfamily 1 group I member 3 (Homo sapiens) (Q14994 whole entry, looked up): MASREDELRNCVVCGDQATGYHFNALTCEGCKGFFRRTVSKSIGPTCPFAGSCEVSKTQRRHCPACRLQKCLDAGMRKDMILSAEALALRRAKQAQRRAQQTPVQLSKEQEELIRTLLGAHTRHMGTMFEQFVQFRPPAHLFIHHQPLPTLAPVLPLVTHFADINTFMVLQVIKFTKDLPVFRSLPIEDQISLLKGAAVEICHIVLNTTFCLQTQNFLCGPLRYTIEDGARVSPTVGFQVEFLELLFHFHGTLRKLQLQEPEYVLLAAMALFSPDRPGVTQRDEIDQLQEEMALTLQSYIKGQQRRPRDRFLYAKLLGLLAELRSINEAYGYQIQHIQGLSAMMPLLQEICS
Sequence of Luciferin 4-monooxygenase (Photinus pyralis) (P08659 whole entry, looked up): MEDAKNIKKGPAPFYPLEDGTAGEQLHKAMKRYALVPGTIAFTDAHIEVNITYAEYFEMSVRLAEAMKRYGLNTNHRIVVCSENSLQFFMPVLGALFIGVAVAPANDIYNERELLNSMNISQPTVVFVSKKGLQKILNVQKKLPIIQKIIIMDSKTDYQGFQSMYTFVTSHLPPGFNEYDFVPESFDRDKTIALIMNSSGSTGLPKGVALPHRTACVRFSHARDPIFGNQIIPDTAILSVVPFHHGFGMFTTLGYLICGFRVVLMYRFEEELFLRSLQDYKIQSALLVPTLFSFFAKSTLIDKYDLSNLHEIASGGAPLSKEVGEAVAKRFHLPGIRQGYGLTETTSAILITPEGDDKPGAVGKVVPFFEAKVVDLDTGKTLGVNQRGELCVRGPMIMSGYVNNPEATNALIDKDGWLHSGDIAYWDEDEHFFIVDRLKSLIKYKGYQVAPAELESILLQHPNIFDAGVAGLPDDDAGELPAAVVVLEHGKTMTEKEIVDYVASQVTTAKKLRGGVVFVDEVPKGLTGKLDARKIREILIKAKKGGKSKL

Regarding `CCNC(=O)N1CCN(CCCC(c2ccc(F)cc2)c2ccc(F)cc2)CC1`, the Potency entry in experiment [1], in experiment [3], in [5] and in experiment [6] was “inactive” throughout. In addition, the Potency in [2] was 18.8 µM (active); in [4] it was 21.1 µM (active).
With `C=C(C)C(=O)OCCOC(=O)CC(C)=O`, the Potency entry in experiment [2], in experiment [3], in experiment [7] and in experiment [4] was “inactive” throughout.
On to `Nc1nc(Cl)nc2c1ncn2[C@@H]1O[C@H](CO)[C@@H](O)[C@@H]1F`, for which the Potency entry in [2], in experiment [3], in [7] and in experiment [4] was “inactive” throughout.
In the case of `CCCCCCCCCCCC[N+](C)(C)CC(=O)[O-]`, the Potency result in experiment [2], in experiment [3], in experiment [7], in experiment [4], in experiment [5] and in experiment [8] was “inactive” each time.
With `Fc1c(F)c(F)c(Br)c(F)c1F`, the Potency entry in experiment [2], in experiment [3], in [7], in experiment [4], in experiment [5] and in experiment [8] was “inactive” throughout. Further, in experiment [9], the Potency result is “inactive”.
For the compound `CCn1nc(C)c2c1C(=O)NCC(c1ccc(O)cc1)=N2`, the Potency result in experiment [2], in experiment [3], in experiment [7], in [4], in [5] and in experiment [8] was “inactive” each time. The Potency entry in experiment [9] was “inactive”.
As for `CCCc1c(OCCCOc2ccc(OCC(=O)O)cc2)ccc(C(C)=O)c1O`, the Potency entry in experiment [1], in experiment [2], in [7], in experiment [4], in experiment [9] and in experiment [10] was “inactive” in each case. Also, the Potency entry in experiment [6] is “inactive”.
In the case of `CN1CCN(c2c(F)cc3c(=O)c(C(=O)O)cn4c3c2OCN4C)CC1`, the viability change, negative = cytotoxic in [2] is 6.99% [at 19 µM]; in [7], 0.256% [at 19 µM]; in [9], 9.28% [at 19 µM]. Besides, the activity change, negative = inhibition in [3] was 2.58% [at 23.6 µM]. For the same compound, the activity change, negative = cytotoxicity in experiment [4] is -2.88% [at 19 µM]. In addition, the activity, negative = inhibition in experiment [5] is 0.0919% [at 19 µM]. For the same compound, in experiment [8], the activation was -1.52% [at 19 µM].
As for `C[Si](NC1CCCCC1)(NC1CCCCC1)NC1CCCCC1`, the Potency entry in experiment [2], in [3], in [7] and in experiment [4] was “inactive” throughout.
For `CCn1cc(C(=O)O)c(=O)c2cc(F)c(N3CCNCC3)nc21`, the Potency result in experiment [2], in [3], in [7] and in experiment [4] was “inactive” each time.
`C[C@@H]1C[C@H]2[C@@H]3CCC4=CC(=O)C=C[C@]4(C)[C@@]3(F)[C@@H](O)C[C@]2(C)[C@H]1C(=O)CO`: the Potency result in experiment [2], in [3], in [7], in [4], in experiment [5] and in experiment [8] was “inactive” in each case.
For the compound `COC(=O)CC(=O)C(C)(C)C`, the Potency entry in experiment [2], in [3], in experiment [7] and in experiment [4] was “inactive” throughout.
As for `COC(=O)[C@@H]1CC2=CC(=O)CC[C@]2(C)[C@@]23O[C@@H]2C[C@@]2(C)[C@@H](CC[C@@]24CCC(=O)O4)[C@H]13`, the Potency entry in experiment [2], in [3], in experiment [7], in experiment [4], in experiment [5] and in experiment [8] was “inactive” throughout. For the same compound, the Potency result in experiment [9] was “inactive”.
For `Brc1cc(-c2ccc(Br)c(Br)c2Br)cc(Br)c1Br`, the Potency entry in experiment [2], in [3], in experiment [7], in experiment [4] and in experiment [5] was “inactive” each time. For the same compound, the Potency in experiment [8] was 24 µM (active).
For the compound `ON(Cc1ccccc1)Cc1ccccc1`, the Potency result in [2], in [3], in [7], in experiment [4] and in experiment [5] was “inactive” in each case.
Take `C=CCOC(=O)/C=C\C(=O)OCC=C`: the Potency entry in [2], in [3], in experiment [7], in experiment [4], in [5] and in experiment [8] was “inactive” each time. Besides, the Potency result in experiment [9] is “inactive”.
For `C=CC(C)=CCC=C(C)C`, the Potency entry in experiment [2], in experiment [3], in experiment [7], in [4], in [5] and in experiment [8] was “inactive” throughout. The Potency result in experiment [9] was “inactive”.
With `O=C(Nc1ccc([N+](=O)[O-])cc1)Nc1ccc([N+](=O)[O-])cc1`, the Potency entry in experiment [2], in experiment [3], in experiment [7] and in experiment [4] was “inactive” throughout.
With `Cc1nc2ccccn2c(=O)c1CCN1CCC(C(=O)c2ccc(F)cc2)CC1`, the Potency entry in experiment [1], in experiment [2], in experiment [3], in [7], in experiment [4] and in experiment [5] was “inactive” in each case. Also, the Potency entry in [8], in experiment [9] and in experiment [6] was “inactive” in each case.
For the compound `CCCCCC=CCC=CCCCCCCCC(=O)OCC`, the Potency result in [2], in experiment [3], in [7], in experiment [4], in [5] and in experiment [8] was “inactive” in each case.
Regarding `C[N+](C)(C)CCOC(N)=O`, the Potency entry in experiment [2], in experiment [3], in experiment [7], in [4], in experiment [5] and in experiment [8] was “inactive” each time. In addition, the Potency result in experiment [9] was “inactive”.
Regarding `CCOC(=N)CC(=O)OCC`, the Potency entry in experiment [2], in experiment [3], in experiment [7], in experiment [4], in experiment [5] and in experiment [8] was “inactive” in each case. Moreover, the Potency entry in experiment [9] is “inactive”.
On to `CC(CCc1ccc2c(c1)OCO2)NN` (stereo unspecified), for which the Potency entry in [2], in experiment [3], in experiment [7], in experiment [4], in experiment [5] and in experiment [8] was “inactive” each time. The Potency result in [9] is “inactive”.
With `CN1CCCN=C1/C=C/c1cccs1`, the Potency result in experiment [2], in experiment [3], in experiment [7], in [4], in [5] and in experiment [8] was “inactive” throughout. Further, in [9], the Potency result was “inactive”.
Take `Cc1ccnc2ccccc12`: the Potency result in experiment [2], in experiment [3], in [7], in experiment [4], in experiment [5] and in [8] was “inactive” throughout. Moreover, in [9], the Potency entry was “inactive”.
As for `O=C(N/N=C/c1ccc([N+](=O)[O-])o1)c1ccc(O)cc1`, the Potency is 13.3 µM (active) in [2], 9.44 µM (active) in experiment [7], 8.41 µM (active) in [4] and 8.41 µM (active) in experiment [5]. Also, the Potency result in experiment [3], in experiment [8] and in [9] was “inactive” each time.
Turning to `CCN(CC)CCNC(=O)c1ccc(NC(C)=O)cc1`, the Potency entry in [2], in experiment [3], in experiment [7], in experiment [4], in experiment [5] and in experiment [8] was “inactive” in each case. In experiment [9], the Potency result was “inactive”.
On to `O=C(O)c1cccnc1C(=O)O`, for which the Potency entry in experiment [2], in [3], in [7] and in experiment [4] was “inactive” throughout.
With `Nc1ccc(C(=O)OCCCOC(=O)c2ccc(N)cc2)cc1`, the Potency entry in experiment [2], in [3], in [7], in [4] and in experiment [5] was “inactive” each time. In [8], the Potency was 30.6 µM (active).
On to `Cc1cc(C(=C2C=CC(=Nc3ccc(S(=O)(=O)O)cc3S(=O)(=O)O)C=C2)c2ccc(Nc3ccc(S(=O)(=O)O)cc3)cc2)ccc1N`, for which the Potency result in experiment [2], in experiment [7], in experiment [4], in experiment [5] and in experiment [8] was “inactive” throughout. Also, the Potency in experiment [3] was 23.2 µM (active).
With `COc1cc2c(cc1OC)-c1cc(=Nc3c(C)cc(C)cc3C)n(C)c(=O)n1CC2`, the Potency result in [1], in experiment [3], in [7], in experiment [4], in [5] and in [9] was “inactive” throughout. Further, the Potency entry in experiment [10] is “inactive”. In addition, the Potency in experiment [6] is 13.3 µM (active).
Turning to `COCCOC(=O)C1=C(C)NC(C)=C(C(=O)OC/C=C/c2ccccc2)C1c1cccc([N+](=O)[O-])c1` (stereo unspecified), the Potency entry in experiment [1], in experiment [3], in [7], in experiment [5] and in experiment [6] was “inactive” throughout. For the same compound, the Potency in experiment [10] was 23.7 µM (active).
